# Activity calls are given as the source filed them. The rule behind the calls is not given here.
# Target: Pantothenate synthetase (Mycobacterium tuberculosis (strain ATCC 25618 / H37Rv)) (UniProt P9WIL5)
# Experiment: Coupled enzyme confirmation of inhibitors against recombinant Mtb PanC (AID 375);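 note: 0% = full reaction with vehicle and 100% = no enzyme background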
# Conditions: coupled enzyme assay; at 10 µM, stronger effect = higher value
# Pantothenate synthetase (Mycobacterium tuberculosis (strain ATCC 25618 / H37Rv)), sequence (P9WIL5 whole entry, looked up): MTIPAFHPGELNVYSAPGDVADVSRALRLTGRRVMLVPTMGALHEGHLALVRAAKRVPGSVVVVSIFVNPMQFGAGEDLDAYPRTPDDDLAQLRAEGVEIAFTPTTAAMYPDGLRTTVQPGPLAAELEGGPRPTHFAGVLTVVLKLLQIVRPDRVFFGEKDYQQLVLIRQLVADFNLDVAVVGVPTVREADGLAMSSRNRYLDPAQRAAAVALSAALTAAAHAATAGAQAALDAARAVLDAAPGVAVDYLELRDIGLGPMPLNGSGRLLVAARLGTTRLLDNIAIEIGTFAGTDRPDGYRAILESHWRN
row,Compound,inhibition
1,N#C/C(C(=O)N1CCOCC1)=C1/SC(Cc2ccccc2)C(=O)N1c1ccccc1 (stereo not given),0% (inactive)
2,CCOc1ccc(-c2nc(N)ncc2-c2ccccc2)c(O)c1,0% (inactive)
3,COC(=O)c1cc(S(=O)(=O)N2CCC(C)CC2)ccc1F,6% (inactive)
4,CCc1nc(SCC(=O)Nc2nccs2)c2oc3ccccc3c2n1,0% (inactive)
5,Clc1ccc(Cl)c(-c2nn3c(COc4ccccc4)nnc3s2)c1,4% (inactive)
6,O=C(NCc1ccc2c(c1)OCO2)C1CCC(CNS(=O)(=O)c2ccccc2)CC1 (stereo not given),0% (inactive)
7,CC(C(N)=O)N1C(=O)C2C3C=CC(C3)C2C1=O (stereo not given),2% (inactive)
8,O=C(Cn1nnc(-c2ccc(CN3CCOCC3)cc2)n1)NC1CCCCC1,12% (inactive)
9,CCc1nnc(NC(=O)COC(=O)CN2C(=O)c3ccccc3C2=O)s1,0% (inactive)
10,CCCC(=O)Nc1ccccc1NC(=O)CN(C)S(=O)(=O)c1ccc(C)cc1,2% (inactive)
11,Cc1ccc(-n2c(N)c(C(N)=O)sc2=S)cc1,6% (inactive)
12,CCN1C(=O)Cc2cc(S(=O)(=O)N3CCOCC3)ccc21,9% (inactive)
13,CCn1c(=S)ccc2ccc(OC)cc21,0% (inactive)
14,O=C(NCCCNC1CCCCC1)c1ccc(/C=N/O)nc1,0% (inactive)
15,c1ccc(-c2ccc(-c3ccccn3)nn2)nc1,8% (inactive)
16,COc1ccccc1NC(=O)CSc1nnc(-c2ccncc2)n1CC1CCCO1 (stereo not given),0% (inactive)
17,O=C(CSc1nc2ccccc2s1)N1CCOCC1,0% (inactive)
18,CC1(C)COCN1S(=O)(=O)c1ccc(C(=O)Nc2nnc(-c3ccc(Cl)s3)o2)cc1,4% (inactive)
19,O=C(CC(Cc1ccccc1)C(=O)O)NCCc1ccc2c(c1)OCO2 (stereo not given),1% (inactive)
20,CCOC(=O)CNC(=O)CSc1nc(N(C)C)nc(N2CCOCC2)n1,6% (inactive)

row,Compound,inhibition
1,O=C(Nc1ccccc1C(=O)N1CCOCC1)C1COc2ccccc2O1 (stereo not given),0% (inactive)
2,O=C(CCN1C(=O)c2ccccc2C1=O)Nc1ccc(F)cc1,0% (inactive)
3,CN(C)C(=O)Cn1c(SCC(=O)NC2CCCCC2)nc2ccccc21,0% (inactive)
4,O=C(Nc1cccnc1N1CCOCC1)c1ccco1,10% (inactive)
5,CN(c1ccccc1C(=O)NCC1CCCO1)S(C)(=O)=O (stereo not given),2% (inactive)
6,O=C(Nc1ccc2c(c1)OCO2)c1cc2ncc(Br)cn2n1,3% (inactive)
7,CC(C)(C)C(=O)NC1CCN(C(=O)N2CCCC2)CC1,6% (inactive)
8,COc1cccc(NC(=O)COc2ccccc2C(N)=O)c1,0% (inactive)
9,CC1CCCC(NC(=O)CSc2ncccc2C(=O)O)C1C (stereo not given),0% (inactive)
10,COC(=O)Nc1ccc(S(=O)(=O)N2CCCCCC2)cc1,0% (inactive)
11,CC(=O)N(c1ccc(N(C(C)=O)S(=O)(=O)c2cccs2)cc1)S(=O)(=O)c1cccs1,0% (inactive)
12,COc1ccc(NC(=O)c2cnc3n(c2=O)CCS3)cc1OC,0% (inactive)
13,CCCC(CCC)C(=O)NCCN1CCOCC1,0% (inactive)
14,CC1CCCN(S(=O)(=O)c2ccc(C(=O)Nc3nnc(-c4ccccc4Cl)o3)cc2)C1 (stereo not given),0% (inactive)
15,Cc1cc(C)cc(NC(=O)C2CCCN(S(=O)(=O)c3cnc[nH]3)C2)c1 (stereo not given),0% (inactive)
16,COc1cccc(CC(NC(C)=O)C(=O)NC2CCN(c3c4c(nc5ncnn35)CCC4)CC2)c1 (stereo not given),5% (inactive)
17,Cc1nn(C)c(C)c1S(=O)(=O)N1CCCC(C(=O)N2CCN(c3ccc(Cl)cc3)CC2)C1 (stereo not given),0% (inactive)
18,O=C(OCCCCN1C(=O)c2ccccc2C1=O)c1n[nH]c2ccccc12,2% (inactive)
19,N#Cc1c(N2CCOCC2)nc(N2CCCCC2)c2c1CCN(C1CCCCC1)C2,0% (inactive)
20,O=C1c2ccccc2-c2nc3ncnn3c(-c3ccccc3)c21,0% (inactive)
